Measured values reported in PubChem BioAssay.
For some of these results: Potency and affinity values are given separately. Calls of active or inactive are those of the source.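 The calls were made as follows, unless noted: active = compound raising the membrane signal above positive-control mean plus 3 SD in both repeats, and a primary screen hit; inactive = the rest.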

Tests used:
[1] = tested on: TRPC4 beta (transient receptor potential cation channel C4), mouse; test: TRPC4 cation channel opening, retest – cell-based, Fluo4 calcium, HEK293 TRPC4beta/mu-opioid, duplicates, 10 µM, confirmation (AID 2426;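 active = fluorescence ratio normalized to control raised more than 50% in primary screen plus both repeat runs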;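 as to activation: percent rise of integrated ratio over buffer wells lacking compound which define 0%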); conditions: Fluo4 calcium fluorescence, at 10 µM; hits give high values
[2] = tested on: transient receptor potential cation channel C4 beta (TRPC4), mouse; test: TRPC4 cation channel opening, second retest – cell-based, second round, Fluo4, HEK293 TRPC4beta/mu-opioid, 1 µM, confirmation (AID 2461;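 active = primary screen active and over 50% activation in each of two duplicate runs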); conditions: Fluo4 calcium fluorescence, at 1 µM; hits give high values
[3] = tested on: TRPC4 (transient receptor potential cation channel C4 beta), mouse; test: potentiation of DAMGO EC20 TRPC4 response – cell-based, second round, Fluo-4, HEK293 TRPC4beta/mu-opioid, 1 µM, confirmation (AID 2554;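 active = primary screen hit whose fluorescence ratio, in both repeats, exceeds the weak agonist control mean by 3 SD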); conditions: DAMGO EC20, Fluo-4 calcium flux, at 1 µM; hits give high values
[4] = tested on: TRPC4 beta (transient receptor potential cation channel C4), mouse; test: potentiation of DAMGO EC20 TRPC4 response – cell-based, Fluo-4, HEK293 TRPC4beta/mu-opioid, confirmation (AID 2555;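 active = primary screen hit whose calcium fluorescence ratio, in both repeats, exceeds the weak agonist control mean by 3 SD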); conditions: DAMGO EC20, Fluo-4 calcium flux, at 10 µM; hits give high values
[5] = molecular target: Short transient receptor potential channel 4 (Mus musculus) (UniProt Q9QUQ5); test: blockers of DAMGO-evoked TRPC4 calcium flux – cell-based, Fluo4, HEK293 TRPC4beta/mu-opioid, confirmation (AID 2636;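 active = calcium signal cut by more than 3 SD below the full-agonist control yet still positive, in both repeats and the earlier primary screen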); conditions: at 10 µM; hits give high values
Chain of Short transient receptor potential channel 4 (Mus musculus) (Q9QUQ5 whole entry, looked up): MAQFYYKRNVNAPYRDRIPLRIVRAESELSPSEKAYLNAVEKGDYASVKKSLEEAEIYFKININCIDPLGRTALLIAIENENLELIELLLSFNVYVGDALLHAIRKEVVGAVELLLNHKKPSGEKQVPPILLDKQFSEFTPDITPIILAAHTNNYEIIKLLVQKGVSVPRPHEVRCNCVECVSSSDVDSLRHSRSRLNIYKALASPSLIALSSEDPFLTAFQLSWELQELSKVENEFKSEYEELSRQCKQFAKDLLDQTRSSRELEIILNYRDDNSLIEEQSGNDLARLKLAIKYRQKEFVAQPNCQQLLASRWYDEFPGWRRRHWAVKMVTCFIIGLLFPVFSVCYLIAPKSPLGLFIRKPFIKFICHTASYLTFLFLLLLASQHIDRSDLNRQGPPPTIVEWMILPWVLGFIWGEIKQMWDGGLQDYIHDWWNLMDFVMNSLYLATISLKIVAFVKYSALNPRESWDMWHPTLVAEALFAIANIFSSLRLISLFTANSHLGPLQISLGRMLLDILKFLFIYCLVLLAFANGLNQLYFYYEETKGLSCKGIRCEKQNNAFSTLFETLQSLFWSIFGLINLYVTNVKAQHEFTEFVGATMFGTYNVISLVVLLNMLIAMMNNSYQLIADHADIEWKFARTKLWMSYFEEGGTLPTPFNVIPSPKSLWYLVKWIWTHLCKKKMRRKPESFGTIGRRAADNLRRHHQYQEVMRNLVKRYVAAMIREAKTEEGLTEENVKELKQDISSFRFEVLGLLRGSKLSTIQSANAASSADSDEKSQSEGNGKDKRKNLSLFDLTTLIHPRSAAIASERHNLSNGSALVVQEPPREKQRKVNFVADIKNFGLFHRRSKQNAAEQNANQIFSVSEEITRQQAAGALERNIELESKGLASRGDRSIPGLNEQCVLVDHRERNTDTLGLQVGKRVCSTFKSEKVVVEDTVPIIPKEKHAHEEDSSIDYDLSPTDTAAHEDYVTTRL

[6] = molecular target: Short transient receptor potential channel 4 (Mus musculus) (UniProt Q9QUQ5); test: blockers of DAMGO-evoked TRPC4 calcium flux – cell-based, second round, Fluo4, HEK293 TRPC4beta/mu-opioid, 1 µM, confirmation (AID 2637;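 active = calcium signal ratio cut to more than 3 SD under the fully stimulated control mean yet still positive, in both repeats and the primary screen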;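 as to inhibition: percent of integrated ratio relative to wells lacking test compound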); conditions: at 1 µM; hits give high values
[7] = molecular target: Short transient receptor potential channel 4 (Mus musculus) (UniProt Q9QUQ5); test: potentiation of DAMGO-evoked TRPC4 calcium signal – cell-based, HEK293 TRPC4/mu-opioid, Fluo-4 calcium, EC20 DAMGO, dose response (AID 434941;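 active = earlier screen potentiator hit that boosts the TRPC4 ion channel at some dose, with a dose response; inactive = no potentiation, no dose response, or not a prior hit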;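 also: calcium entry triggered by an EC20 dose of DAMGO at the co-expressed mu-opioid receptor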)
[8] = molecular target: Short transient receptor potential channel 4 (Mus musculus) (UniProt Q9QUQ5); test: block of DAMGO-driven TRPC4 calcium entry – cell-based, HEK293 TRPC4/mu-opioid, Fluo-4 calcium, dose response (AID 434942;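 active = primary screen inhibitor hit that blocks the TRPC4 channel at some tested dose, yielding a dose curve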)
[9] = molecular target: Short transient receptor potential channel 6 (Mus musculus) (UniProt Q61143); test: TRPC6 blockade by TRPC4 inhibitor hits – cell-based, HEK293, membrane potential dye, duplicate, selectivity assay for TRPC4 inhibitor project, confirmation (AID 434948;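 active = active in primary screen and both duplicates, each dropping signal beyond three positive-control SD with fluorescence still positive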); conditions: HEK293 TRPC6, membrane potential dye fluorescence, at 10 µM, stimulated with maximal-effect acetylcholine; hits give high values
Chain of Short transient receptor potential channel 6 (Mus musculus) (Q61143 whole entry, looked up): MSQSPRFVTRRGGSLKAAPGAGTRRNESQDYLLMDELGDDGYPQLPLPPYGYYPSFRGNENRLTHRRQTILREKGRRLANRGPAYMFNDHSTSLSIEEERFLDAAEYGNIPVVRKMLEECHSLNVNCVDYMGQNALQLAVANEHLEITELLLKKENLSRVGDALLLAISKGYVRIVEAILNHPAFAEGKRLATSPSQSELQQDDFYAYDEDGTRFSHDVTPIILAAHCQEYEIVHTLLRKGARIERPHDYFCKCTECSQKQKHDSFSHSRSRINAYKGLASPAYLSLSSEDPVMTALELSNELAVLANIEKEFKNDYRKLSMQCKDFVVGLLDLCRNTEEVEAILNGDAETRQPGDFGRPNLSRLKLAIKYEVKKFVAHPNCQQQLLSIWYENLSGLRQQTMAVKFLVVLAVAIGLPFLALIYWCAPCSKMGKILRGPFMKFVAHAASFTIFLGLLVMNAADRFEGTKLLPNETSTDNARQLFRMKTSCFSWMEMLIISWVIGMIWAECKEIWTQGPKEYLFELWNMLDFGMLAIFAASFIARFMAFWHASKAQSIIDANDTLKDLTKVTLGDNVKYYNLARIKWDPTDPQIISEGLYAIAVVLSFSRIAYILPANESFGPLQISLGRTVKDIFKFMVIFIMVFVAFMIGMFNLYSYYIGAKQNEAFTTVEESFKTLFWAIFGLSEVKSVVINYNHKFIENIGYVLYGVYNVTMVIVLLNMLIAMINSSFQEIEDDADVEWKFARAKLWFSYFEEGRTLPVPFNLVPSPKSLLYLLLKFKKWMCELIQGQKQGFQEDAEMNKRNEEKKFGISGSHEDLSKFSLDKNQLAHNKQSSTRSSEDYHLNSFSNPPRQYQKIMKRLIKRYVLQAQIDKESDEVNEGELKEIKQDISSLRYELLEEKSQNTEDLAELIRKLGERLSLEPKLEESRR

[10] = molecular target: Short transient receptor potential channel 6 (Mus musculus) (UniProt Q61143); test: TRPC6 opening by TRPC4 activator hits – cell-based, HEK293, membrane potential dye, duplicate, selectivity assay for TRPC4 activator project, confirmation (AID 434950;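 active = membrane potential signal rise above negative control mean plus 3 SD in both duplicates, also active in the earlier TRPC4 screen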;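 as to activation: 0% = buffer only wells and 100% = acetylcholine maximal-effect wells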); conditions: HEK293 TRPC6, membrane potential fluorescence, at 10 µM; activation: hits give high values; outcome: activation
[11] = molecular target: Short transient receptor potential channel 6 (Mus musculus) (UniProt Q61143); test: positive modulators of mouse TRPC6 channel – HEK293 cells, membrane potential dye, duplicate, selectivity assay for TRPC4 potentiator project, confirmation (AID 434952); conditions: HEK293 TRPC6, membrane potential dye fluorescence, at 10 µM, maximal acetylcholine added after compound; hits give high values
[12] = molecular target: Short transient receptor potential channel 4 (Mus musculus) (UniProt Q9QUQ5); test: calcium flux activators in TRPC4/5HT1a cells, counter-screen for TRPC4 activator project, cell-based, second counter screen, HEK293 TRPC4/5HT1a, Fluo-4 (AID 434977;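 active = calcium signal rise above buffer-control mean plus 5 SD in both duplicates, and also a hit in the primary screen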;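 as to activation: plate controls were assay buffer for no effect and maximal serotonin response for full effect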); conditions: Fluo-4 calcium flux, at 10 µM; hits give high values
[13] = serotonin-gated TRPC4 signal block – cell-based, second counter screen, HEK293 TRPC4/5HT1a, Fluo-4, counter-screen for TRPC4 inhibitor project, confirmation (AID 434978;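 active = primary screen active whose calcium signal fell more than 3 SD beyond the full-serotonin control mean in both duplicate plates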;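 as to outcome: serotonin given first at submaximal then at maximal dose after compound preincubation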); conditions: Fluo-4 calcium flux, at 10 µM, serotonin added to trigger calcium flux; hits give high values
[14] = tested on: TRPC4 (mouse), co-expressed with 5HT1a in HEK293; test: enhancement of serotonin-evoked TRPC4 response – cell-based, second counter screen, HEK293 TRPC4/5HT1a, Fluo-4, counter-screen for TRPC4 potentiator project, confirmation (AID 434979;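 active = signal rise over 3 SD above mean of control wells given weak agonist, in both repeats and first screen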); conditions: Fluo-4 calcium flux, at 10 µM, serotonin added at its EC20 dose; hits give high values
[15] = nonspecific calcium rise without TRPC4 – cell-based, HEK293 mu-opioid receptor line, counter-screen for TRPC4 activator project, confirmation (AID 449723;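 active = hit in primary screen, with calcium signal over 5 SD above buffer well mean in both duplicates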;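 also: counter screen cells carry the mu-opioid receptor alone and lack TRPC4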); conditions: HEK293 mu-opioid cells, Fluo-4 calcium fluorescence, at 10 µM; hits give high values
[16] = nonspecific potentiation of DAMGO calcium response – cell-based, HEK293 mu-opioid receptor line, counter-screen for TRPC4 allosteric potentiator project, confirmation (AID 449724;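 active = calcium signal rise more than 3 SD above the low-dose agonist control mean, in both duplicate plates and the primary screen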); conditions: HEK293 mu-opioid receptor cells, Fluo-4 calcium flux, at 10 µM, compound added before EC20 DAMGO stimulus; hits give high values
[17] = nonspecific flux increase, KCNQ1-free cells – parental CHO cells, counter-screen for KCNQ1 potentiator project (AID 493006;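 active = duplicate-averaged activation above buffer control mean plus 5 SD of those controls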;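 as to activation: fluorescence ratio of max minus min over baseline after K+ and Tl+ depolarization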); conditions: parental CHO-K1 cells, FluxOR thallium flux, at 10 µM; hits give high values
[18] = molecular target: Potassium voltage-gated channel subfamily KQT member 1 (Homo sapiens) (UniProt P51787); test: enhancement of KCNQ1 channel thallium flux – FluxOR thallium flux, CHO cells, duplicates, confirmation (AID 493007;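 active = potentiation averaged over duplicate wells exceeding buffer-only control mean by more than 3 SD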;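 as to outcome: cells depolarized by a potassium plus thallium sulfate stimulus after compound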;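 as to potentiation: 0% = buffer-only wells and 100% = R-L3 activator control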); conditions: KCNQ1 cell line, FluxOR thallium flux fluorescence, at 10 µM; hits give high values, % of reference activator effect, buffer zero
Chain of Potassium voltage-gated channel subfamily KQT member 1 (Homo sapiens) (P51787 whole entry, looked up): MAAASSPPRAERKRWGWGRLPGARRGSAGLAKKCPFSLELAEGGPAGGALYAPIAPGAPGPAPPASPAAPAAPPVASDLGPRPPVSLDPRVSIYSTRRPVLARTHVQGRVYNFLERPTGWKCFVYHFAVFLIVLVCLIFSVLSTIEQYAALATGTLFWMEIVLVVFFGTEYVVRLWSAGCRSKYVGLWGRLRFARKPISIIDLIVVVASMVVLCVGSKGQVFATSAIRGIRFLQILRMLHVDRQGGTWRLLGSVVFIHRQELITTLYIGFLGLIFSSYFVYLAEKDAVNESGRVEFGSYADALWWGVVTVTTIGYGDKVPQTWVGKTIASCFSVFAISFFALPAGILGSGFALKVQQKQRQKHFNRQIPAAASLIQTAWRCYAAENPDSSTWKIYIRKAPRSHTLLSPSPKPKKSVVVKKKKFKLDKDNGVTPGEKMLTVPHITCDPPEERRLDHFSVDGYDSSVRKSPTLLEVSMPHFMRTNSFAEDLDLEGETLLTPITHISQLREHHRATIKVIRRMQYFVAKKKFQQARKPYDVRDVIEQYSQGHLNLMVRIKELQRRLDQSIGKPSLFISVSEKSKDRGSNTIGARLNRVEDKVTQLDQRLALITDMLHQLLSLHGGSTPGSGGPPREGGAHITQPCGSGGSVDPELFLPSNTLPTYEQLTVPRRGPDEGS

[19] = molecular target: Potassium voltage-gated channel subfamily KQT member 1 (Homo sapiens) (UniProt P51787); test: KCNQ1 activators by electrophysiology – IonWorks patch clamp, KCNQ1-CHO cells, orthogonal assay for KCNQ1 potentiator project, confirmation (AID 493184;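 active = current rise at least 3 SD above the untreated control mean in each of two repeat wells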); conditions: automated patch clamp current, at 10 µM; hits give high values
[20] = molecular target: Potassium voltage-gated channel subfamily KQT member 2 (Rattus norvegicus) (UniProt O88943); test: KCNQ2 thallium flux enhancement – KCNQ2-CHO-K1 cells, selectivity assay for KCNQ1 potentiator project (AID 493009;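 active = mean duplicate potentiation above the buffer control mean plus 5 SD of buffer wells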;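 also: assay conditions were tuned for KCNQ1 rather than KCNQ2 modulators; signal is max minus min fluorescence divided by baseline after thallium stimulus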); conditions: FluxOR thallium flux fluorescence, at 10 µM; hits give high values, scaled: buffer 0, activator control 100
Chain of Potassium voltage-gated channel subfamily KQT member 2 (Rattus norvegicus) (O88943 whole entry, looked up): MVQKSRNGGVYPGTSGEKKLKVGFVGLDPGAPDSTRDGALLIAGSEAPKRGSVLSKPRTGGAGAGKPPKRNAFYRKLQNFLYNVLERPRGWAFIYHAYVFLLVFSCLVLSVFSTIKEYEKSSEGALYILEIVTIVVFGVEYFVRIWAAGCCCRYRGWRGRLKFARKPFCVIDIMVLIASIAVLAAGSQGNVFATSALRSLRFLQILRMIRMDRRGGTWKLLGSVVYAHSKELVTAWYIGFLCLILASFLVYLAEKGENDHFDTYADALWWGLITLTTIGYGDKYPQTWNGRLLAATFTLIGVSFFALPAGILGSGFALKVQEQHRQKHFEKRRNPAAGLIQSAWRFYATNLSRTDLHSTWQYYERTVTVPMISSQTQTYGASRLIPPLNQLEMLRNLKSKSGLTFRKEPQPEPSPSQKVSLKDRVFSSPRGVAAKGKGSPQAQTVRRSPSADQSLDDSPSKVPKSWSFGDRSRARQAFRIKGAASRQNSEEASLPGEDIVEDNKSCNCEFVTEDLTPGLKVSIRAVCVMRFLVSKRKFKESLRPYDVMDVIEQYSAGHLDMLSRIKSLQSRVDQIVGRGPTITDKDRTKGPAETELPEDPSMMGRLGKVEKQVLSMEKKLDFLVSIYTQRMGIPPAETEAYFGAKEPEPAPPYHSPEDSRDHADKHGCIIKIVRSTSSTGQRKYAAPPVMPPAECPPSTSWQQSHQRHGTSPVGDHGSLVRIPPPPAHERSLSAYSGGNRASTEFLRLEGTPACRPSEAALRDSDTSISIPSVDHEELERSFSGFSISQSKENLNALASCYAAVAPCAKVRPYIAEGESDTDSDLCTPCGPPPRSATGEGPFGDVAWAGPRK

COC(=O)C1=NN(C(=O)c2ccc(C)cc2)C(O)(c2ccc(Cl)cc2)C1 (centres undefined)
active: activation [1] 160% | activation [10] 315% | activation [12] 96.9% | activation [15] 67.6% | activation [17] 602% | potentiation [18] 280%
inactive: outcome [2] | outcome [3] | outcome [4] | outcome [5] | outcome [6] | outcome [7] | outcome [8] | outcome [9] | outcome [11] | outcome [13] | outcome [14] | outcome [16] | outcome [19]

Cc1onc(-c2ccccc2)c1C(=O)NNC(=S)NC(=O)c1ccc(Br)cc1
active: activation [1] 263% | activation [12] 190% | activation [15] 70.7%
inactive: outcome [2] | outcome [3] | outcome [4] | outcome [5] | outcome [6] | outcome [7] | outcome [8] | outcome [9] | outcome [10] | outcome [11] | outcome [13] | outcome [14] | outcome [16] | outcome [17] | outcome [18] | outcome [20] | outcome [19]

C/C(=N/NC(=O)c1ccc(Cn2cccn2)o1)c1cccc(NC(=O)c2ccncc2)c1
inactive: outcome [2] | outcome [3] | outcome [4] | outcome [6] | outcome [7] | outcome [9] | outcome [11] | outcome [13] | outcome [14] | outcome [15] | outcome [16]
active: activation [1] 100% | inhibition [5] 97% | activation [10] 49% | activation [12] 11.3%

CCOC(=O)C1(CCc2ccccc2)CCN(Cc2ccc(O)cc2)CC1
active: inhibition [5] 88% | activation [10] 69%
inactive: outcome [1] | outcome [2] | outcome [3] | outcome [4] | outcome [6] | outcome [7] | outcome [9] | outcome [11] | outcome [12] | outcome [13] | outcome [14] | outcome [15] | outcome [16]

Cc1ccc(S(=O)(=O)NCCC(=O)NCC(c2ccco2)N2CCCCC2)cc1C (centres undefined)
active: activation [1] 82% | inhibition [6] 80% | activation [10] 37%
inactive: outcome [2] | outcome [3] | outcome [4] | outcome [5] | outcome [7] | outcome [9] | outcome [11] | outcome [12] | outcome [13] | outcome [14] | outcome [15] | outcome [16]

Cc1ccc(NS(=O)(=O)c2ccc(C(=O)N3CC(C)CC(C)C3)cc2)cc1 (centres undefined)
active: activation [1] 103% | activation [10] 65.5% | activation [12] 43.8% | activation [15] 25.6% | activation [17] 138%
inactive: outcome [2] | outcome [3] | outcome [4] | outcome [5] | outcome [6] | outcome [7] | outcome [8] | outcome [9] | outcome [11] | outcome [13] | outcome [14] | outcome [16] | outcome [18] | outcome [20] | outcome [19]

Cc1ccccc1C(=O)NNC(=S)NC(=O)c1ccc(Cl)cc1Cl
active: activation [1] 293% | activation [10] 35% | activation [12] 182% | activation [15] 84.2% | potentiation [18] 117% | potentiation [20] 222%
inactive: outcome [2] | outcome [3] | outcome [4] | outcome [5] | outcome [6] | outcome [7] | outcome [8] | outcome [9] | outcome [11] | outcome [13] | outcome [14] | outcome [16] | outcome [17] | outcome [19]

CN(C)C(CNC(=O)c1ccc2c(c1)S(=O)(=O)c1ccccc1C2=O)c1ccco1 (centres undefined)
active: activation [1] 142% | inhibition [5] 67% | activation [12] 42.8% | inhibition [13] 29.5%
inactive: outcome [2] | outcome [3] | outcome [4] | outcome [6] | outcome [7] | outcome [9] | outcome [10] | outcome [11] | outcome [14] | outcome [15] | outcome [16]

O=c1c2ccccc2[nH]c(=S)n1Cc1cccnc1
inactive: outcome [1] | outcome [2] | outcome [3] | outcome [4] | outcome [6] | outcome [7] | outcome [9] | outcome [10] | outcome [11] | outcome [12] | outcome [13] | outcome [14] | outcome [15] | outcome [16]
active: inhibition [5] 94%
